Laboratory results reported in PubChem BioAssay (NCI).
This is part of a sample that, as a whole, favours compounds with a hit. Of some 83,000 tested, about 20% had one in any assay.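 The test compound was applied at a single concentration to cells in 96-well plates for 48 hours, and percent growth was recorded.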 Values without a mark were called inactive. Activity calls are given as the source filed them. The calls were made as follows: active = growth percent below 10; inactive = the rest.

These compounds were tested on OVCAR-3 ovarian (assay: NCI-60 one-dose screen, 48 h (100 = growth as untreated, 0 = no growth, -100 = all killed)). Conditions: 10 µM unless noted.
With `CC(C)(C)c1cc(C=O)cc(C(C)(C)C)c1O` the growth was 101%. With `COc1ccc(OC)c(CCn2cncc2-c2c[nH]c3ccccc23)c1` the growth was 57%. Work on `COCCCN1CC(O)=C(c2nc(-c3ccc(C)cc3)cs2)C1=N` yielded a growth of 112%. For `O=C(CCN1CCCC1)Nc1ccc2c(Nc3ccc(Br)cc3)c3ccccc3nc2c1`, the growth was -65.1% (active). With `O=C(Cn1c[n+](CC(=O)c2ccc(-c3ccccc3)cc2)c2ccccc21)Nc1cccc2cccnc12` the growth was -1.51% (active). For `CCN1Cc2nc3sc(C)c(C)c3c(=O)n2C=C1C`, the growth was 46%. `Cc1ccc(-n2c3c(c(-c4ccccc4)c2-c2ccccc2)C2=NCCN2C=N3)cc1` was tested, and the growth was 90.5%. In the case of `CCCCC[n+]1ccc(SCC(=O)N(C)c2ccc(Oc3ccccc3)cc2)c2ccccc21`, the growth is reported as 90.9%. `COc1cc(OC)cc(C(=O)C[n+]2cccc3cc[nH]c32)c1` gave a growth of 106%. For `CCOC(=O)[C@@H]1CCCN(S(=O)(=O)c2ccc(S(=O)(=O)N(CC)CC)c(F)c2)C1`, the growth was 88%. With `Cn1ccc2c1CC1CN(Cc3ccco3)C(=O)C1C2C(=O)O` (stereo not drawn) the growth was 103%. `O=C(NO)c1ccc(-n2nc(-c3ccccc3)c3ccccc32)cc1` was tested, and the growth was 1% (active). In the case of `COc1ccc(CC(C)=C(c2ccc(OCCN3CCCCCC3)cc2)c2ccc(OCCN3CCCCCC3)cc2)cc1`, the growth is reported as -89.2% (active). With `Nc1n[nH]c2cccc(C#Cc3cccc(C(=O)Nc4cccc(C(F)(F)F)c4)c3)c12` the growth was 73.8%. Compound `Cc1ccc(C(=O)/C(=C/c2ccc([N+](=O)[O-])cc2)SCc2ccc(Cl)cc2)cc1` has a growth of 47.6%. With `O=C(O)c1ccc2c(c1)C(=O)N(Cc1ccccc1)C2=O` the growth was 103%. In the case of `O=C1Nc2cc(-c3cccc(O)c3)ccc2/C1=C/c1ccc[nH]1`, the growth is reported as -1.19% (active). For `O=Cc1ccc(-c2cn3ccnc3c(-c3ccc4ncn(Cc5ccccc5)c4c3)n2)cc1`, the growth was 76.3%. With `CCc1ccc(CNc2ccc(N3CCOCC3)c(C(=O)O)c2)cc1` the growth was 104%. Work on `O=C(CCN1CCCC1)c1ccc([N+](=O)[O-])cc1` yielded a growth of 104%. In the case of `CNCCOc1nc2c3cnccc3cc(-c3cc(OC)c(OC)c(OC)c3)c2c2ccncc12`, the growth is reported as 1.62% (active). For `Nc1c(S(=O)(=O)O)cc2c3c(cccc13)C(=O)OC2=O`, the growth was 95%. In the case of `Oc1ccc(C(c2ccc(O)cc2)c2ccc(Br)cn2)cc1`, the growth is reported as -37.4% (active). With `CCCCOc1ccc(/C=N/Nc2cc(C)nc3ccc(Br)cc23)cc1` the growth was -53% (active). Work on `CC1(C)NCCC[C@]2(C)[C@H]3CC(=O)[C@H]4[C@@H]5C[C@](C)(CO)CC[C@]5(C)CC[C@@]4(C)[C@]3(C)CC[C@@H]12` yielded a growth of 89.8%. For `N#Cc1cc(-c2nc3ccccc3s2)c(=O)n(NS(=O)(=O)c2ccccc2)c1N`, the growth was 114%. Compound `O=S(=O)(NCCNc1nccc(-c2c(-c3cccc(O)c3)nc3occn23)n1)c1cccc(F)c1` has a growth of 94.7%. Work on `c1ccc2c(-c3c[nH]c4ccccc34)c3c(cc2c1)[nH]c1ccccc13` yielded a growth of 59.3%. For `O=C(/C=C(/C=C/c1csc2ccccc12)OB(F)F)/C=C/c1csc2ccccc12`, the growth was -14.2% (active). `Cc1ccc(-c2csc(NC(=O)CSc3nc(-c4ccccc4)cc(=O)[nH]3)n2)cc1` gave a growth of 101%. Work on `CCCC/C=N/NC(=S)NCc1ccccc1` yielded a growth of 104%. `COc1ccc2nc(-c3ccc(-c4noc(-c5cc(OC)c(OC)c(OC)c5)n4)cc3)[nH]c2c1` gave a growth of 44.8%. `Fc1ccc(-c2cn3c(nc4ccccc43)c(-c3ccccc3)n2)cc1` was tested, and the growth was 111%. `CCNC(=O)Oc1ccc(/C(=C(\C)c2ccccc2)c2ccc(OCCN3CCCCC3)cc2)cc1` gave a growth of 69.4%. Compound `CCCCOc1ccc(/C(C)=N/Nc2cc(C)nc3ccc(Br)cc23)cc1` has a growth of 101%. `N#Cc1cccc(-c2ccc3c(c2)NC(=O)/C3=C\c2ccc[nH]2)c1` gave a growth of 30.7%. `O=C(NNc1nc2c(F)cccc2n2cccc12)c1cnccn1` gave a growth of 23.2%. With `CN(C)CCC(=O)c1ccc([N+](=O)[O-])cc1` the growth was 110%.
